We go through nine compounds from PubChem BioAssay (Tox21).

Records with an inconclusive call do not appear. A number with no mark means an inactive call. Calls of active or inactive are those of the source. Unless noted, calls follow the shape of the dose curve; as a rule, active = well fitted curve in the direction sought with a large enough effect in the repeat runs; inconclusive = weak or mixed curves; inactive = no such curve, though single readings can be large; an effect the other way counts as inactive or inconclusive.

Assay [1] can be described thus: qHTS assay to identify small molecule antagonists of the thyroid receptor (TR) signaling pathway - cell viability counter screen (AID 743064). Also: nearly all actives have a fitted effect of over 50% in size. The procedure, abridged:
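Plate GH3.TRE-Luc cells; incubate 4 h at 37 °C; add compound, then T3 to 1 nM final; incubate 23.5 h; add CellTiter-Fluor; incubate 30 min at 37 °C, 5% CO2; read fluorescence.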

Assay [2] is described as follows: qHTS assay to identify small molecule antagonists of the thyroid receptor (TR) signaling pathway (AID 743065). Also: nearly all actives have a fitted effect of over 55% in size. Also: potency is read from the fitted curve at half-maximal effect. As to activity, negative = inhibition: series mostly up to about 70 µM. The procedure, abridged: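 GH3.TRE-Luc rat pituitary cells (two TREs driving luciferase) were dosed with compound, then stimulated with 1 nM T3 (final) for 23.5 h at 37 C. ONE-Glo luminescence was the read-out, with CellTiter-Fluor fluorescence as the cytotoxicity counter-screen.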

The test system of assay [3] is thyroid hormone receptor (rat, GH3 cells). As to the kind of experiment: qHTS assay to identify small molecule agonists of the thyroid receptor (TR) signaling pathway (AID 743066; calls by dose curve).
A short description of assay [4]: qHTS assay to identify small molecule antagonists of the estrogen receptor alpha (ER-alpha) signaling pathway - cell viability counter screen (AID 743074; calls by dose curve; also: nearly all actives have a fitted effect of over 45% in size).
Assay [5] in a line: qHTS assay to identify small molecule antagonists of the estrogen receptor alpha (ER-alpha) signaling pathway using the BG1 cell line - cell viability counter screen (AID 743081).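 Also: compound given together with 17beta-estradiol as the ER stimulus; series mostly up to about 70 µM; nearly all actives have a fitted effect of over 45% in size.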
In another assay the target is Aromatase (Homo sapiens) (UniProt P11511). As to the kind of experiment: qHTS assay to identify aromatase inhibitors (AID 743083). Also: series mostly up to about 70 µM; nearly all actives have a fitted effect of over 55% in size.
Aromatase (Homo sapiens), sequence (P11511 whole entry, looked up): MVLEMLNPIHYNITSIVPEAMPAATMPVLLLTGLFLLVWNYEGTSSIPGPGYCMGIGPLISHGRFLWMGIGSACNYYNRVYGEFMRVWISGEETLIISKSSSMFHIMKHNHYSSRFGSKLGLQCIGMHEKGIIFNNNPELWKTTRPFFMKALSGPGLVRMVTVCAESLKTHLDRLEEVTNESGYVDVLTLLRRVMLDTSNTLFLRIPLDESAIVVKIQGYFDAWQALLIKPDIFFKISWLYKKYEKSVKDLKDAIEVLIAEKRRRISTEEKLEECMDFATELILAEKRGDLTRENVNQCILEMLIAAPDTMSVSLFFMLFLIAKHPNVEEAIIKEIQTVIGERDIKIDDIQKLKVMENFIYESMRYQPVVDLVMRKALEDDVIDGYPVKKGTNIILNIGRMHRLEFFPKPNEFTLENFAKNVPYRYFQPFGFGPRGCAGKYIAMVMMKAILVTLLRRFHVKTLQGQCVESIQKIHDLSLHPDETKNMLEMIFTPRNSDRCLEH
The nature of assay [6]: qHTS assay to identify aromatase inhibitors - cell viability counter screen (AID 743084).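 Also: cells stimulated with testosterone during compound exposure; nearly all actives have a fitted effect of over 55% in size.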
Assay [7] concerns the target Aryl hydrocarbon receptor (Homo sapiens) (UniProt P35869). Put plainly: qHTS assay to identify small molecule that activate the aryl hydrocarbon receptor (AhR) signaling pathway (AID 743085).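 Also: HG2L7.5c1 human HepG2 liver cells with stably integrated DRE-driven firefly reporter; series mostly up to about 70 µM; nearly all actives have a fitted effect of over 15% in size.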 Put shortly:
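Steps: seed HepG2-AhR-luc cells; allow 5 h at 37C; pin-transfer test compound or vehicle; incubate 24 h at 37C; add viability dye (30 min, 37C) and read fluorescence; add luciferase substrate (30 min, RT) and read luminescence.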

Assay [8] can be described thus: qHTS assay to identify small molecule that activate the aryl hydrocarbon receptor (AhR) signaling pathway - cell viability counter screen (AID 743086).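 Also: HepG2 liver cells carrying the AhR DRE luciferase reporter; series mostly up to about 70 µM; nearly all actives have a fitted effect of over 45% in size.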 Put shortly: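 HepG2-AhR-luc (HG2L7.5c1) cells, 4000/well, treated 24 h at 37 C with compound; viability measured as CellTiter-Fluor fluorescence after 30 min in the same wells as the luciferase read.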
Assay [9] has as its target Peroxisome proliferator-activated receptor gamma (Homo sapiens) (UniProt P37231). Put plainly: qHTS assay to identify small molecule agonists of the peroxisome proliferator-activated receptor gamma (PPARg) signaling pathway (AID 743094; active = well fitted activation curve with a large enough effect in the signal ratio in the repeat runs, not every such curve was filed as active; the % refers to the signal ratio). Put shortly: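 Agonist activity was taken from a beta-lactamase reporter (FRET substrate, 1 h at room temperature) in HEK293H cells carrying a PPARg UAS-bla construct. Compounds in DMSO were incubated 17 h at 37C after a 5 h cell pre-incubation.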

For assay [10] the target is unchanged. Put plainly: qHTS assay to identify small molecule antagonists of the peroxisome proliferator-activated receptor gamma (PPARg) signaling pathway (AID 743191; calls by dose curve; also: series mostly up to about 63 µM; nearly all actives have a fitted effect of over 30% in size). The procedure, abridged: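 GeneBLAzer PPARg UAS-bla HEK293H cells, 5 h post-plating, exposed to compounds 17 h at 37C. LiveBLAzer B/G FRET substrate added for 1 h at room temperature; beta-lactamase reporter read by fluorescence intensity.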

Assay [11] in a line: qHTS assay for small molecule agonists of the antioxidant response element (ARE) signaling pathway (AID 743202; active = well fitted activation curve with a large enough effect in the signal ratio in the repeat runs, not every such curve was filed as active; the % refers to the signal ratio; also: potency is read from the fitted curve at half-maximal effect). Put shortly: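 HepG2 ARE-bla cells; 16 h treatment at 37 C; FRET-based beta-lactamase fluorescence read after 2 h substrate incubation at room temperature.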
Assay [12] in a line: qHTS assay for small molecule agonists of the antioxidant response element (ARE) signaling pathway - cell viability counter screen (AID 743203; calls by dose curve; also: nearly all actives have a fitted effect of over 55% in size). The procedure, abridged: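 Viability counter screen: CellTiter-Glo luminescence, read after 30 min at room temperature, in ARE-bla HepG2 wells. Compound exposure lasted 16 h at 37C/5% CO2, following a 5 h pre-incubation of the cells after plating.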

A short description of assay [13]: qHTS assay for small molecule activators of the heat shock response signaling pathway - cell viability counter screen (AID 743209). Also: nearly all actives have a fitted effect of over 50% in size. Put shortly:
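Cytotoxicity counter screen run in the same wells as the heat-shock bla reporter assay: HeLa HSE-bla cells, 5 h compound exposure at 37 C, viability read by CellTiter-Glo luminescence.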

Assay [14] can be described thus: qHTS assay for small molecule activators of the heat shock response signaling pathway (AID 743210; active = well fitted activation curve with a large enough effect in the signal ratio in the repeat runs, with a control signal flat, not every such curve was filed as active; the % refers to the signal ratio;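 also: HeLa cells with beta-lactamase reporter driven by heat shock elements; series mostly up to about 63 µM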). The procedure, abridged: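 Following overnight attachment, HSE-bla HeLa cells received test compounds for 5 h at 37 C; beta-lactamase activity was then detected via FRET substrate fluorescence.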
Assay [15] deals with Estrogen receptor (Homo sapiens) (UniProt P03372). Put plainly: qHTS assay to identify small molecule antagonists of the estrogen receptor alpha (ER-alpha) signaling pathway (AID 743069; active = well fitted curve in the direction sought with a large enough effect in the signal ratio in the repeat runs, not every such curve was filed as active; the % refers to the signal ratio). Put shortly:
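In this cell-based reporter format, GripTite HEK293 cells harbouring ER-alpha-UAS-bla were grown overnight with 2% charcoal-stripped FBS, dosed with DMSO-dissolved compounds, then challenged with 17beta-estradiol. After 18 hr at 37C, beta-lactamase activity was detected by FRET fluorescence.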

The target is the same in assay [16]. Put plainly: qHTS assay to identify small molecule agonists of the estrogen receptor alpha (ER-alpha) signaling pathway (AID 743075; calls by dose curve).
Assay [17] is described as follows: qHTS assay to identify small molecule antagonists of the estrogen receptor alpha (ER-alpha) signaling pathway using the BG1 cell line (AID 743080; calls by dose curve;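 also: BG1 cells stimulated with 17beta-estradiol alongside compound; series mostly up to about 70 µM; nearly all actives have a fitted effect of over 25% in size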). Put shortly:
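Quantitative HTS on the Tox21 10K library: BG1 cells with endogenous ER-alpha and ERE-luciferase reporter, 17beta-estradiol stimulation, 21.5 h compound exposure, luminescence endpoint with parallel fluorescence cytotoxicity counter-read.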

Assay [18] is described as follows: qHTS assay to identify small molecule antagonists of the peroxisome proliferator-activated receptor gamma (PPARg) signaling pathway - cell viability counter screen (AID 743194). Also: nearly all actives have a fitted effect of over 55% in size. The procedure, abridged: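 Cytotoxicity counter screen in PPARg-bla HEK293H cells, same wells as reporter assay. Compounds plus 50 nM rosiglitazone (final) for 17 h at 37 C, then viability read by CellTiter-Glo luminescence.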

Assay [19] concerns the target Estrogen receptor (Homo sapiens) (UniProt P03372). As to the kind of experiment: qHTS assay to identify small molecule agonists of the estrogen receptor alpha (ER-alpha) signaling pathway using the BG1 cell line (AID 743079). Also: nearly all actives have a fitted effect of over 20% in size. Also: potency is read from the fitted curve at half-maximal effect.
% is scaled to controls: 0 for no effect and ±100 for the full control effect.

Estrogen receptor (Homo sapiens), sequence (P03372 whole entry, looked up): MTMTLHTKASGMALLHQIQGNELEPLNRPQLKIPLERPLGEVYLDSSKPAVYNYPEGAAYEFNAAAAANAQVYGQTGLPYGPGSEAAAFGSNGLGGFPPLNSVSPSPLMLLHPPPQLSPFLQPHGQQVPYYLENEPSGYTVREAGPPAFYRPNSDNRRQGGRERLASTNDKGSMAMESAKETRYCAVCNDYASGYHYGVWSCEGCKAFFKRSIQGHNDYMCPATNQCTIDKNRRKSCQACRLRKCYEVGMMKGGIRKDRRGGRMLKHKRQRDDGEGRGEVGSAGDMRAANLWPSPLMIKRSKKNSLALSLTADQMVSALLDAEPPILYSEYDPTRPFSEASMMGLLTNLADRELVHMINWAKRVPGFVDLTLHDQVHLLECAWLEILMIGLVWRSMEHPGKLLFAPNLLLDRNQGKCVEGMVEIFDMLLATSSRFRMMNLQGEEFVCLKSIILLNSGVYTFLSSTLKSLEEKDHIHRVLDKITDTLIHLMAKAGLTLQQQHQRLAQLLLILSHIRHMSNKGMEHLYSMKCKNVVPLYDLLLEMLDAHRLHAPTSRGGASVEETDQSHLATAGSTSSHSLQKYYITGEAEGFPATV
Peroxisome proliferator-activated receptor gamma (Homo sapiens), sequence (P37231 whole entry, looked up): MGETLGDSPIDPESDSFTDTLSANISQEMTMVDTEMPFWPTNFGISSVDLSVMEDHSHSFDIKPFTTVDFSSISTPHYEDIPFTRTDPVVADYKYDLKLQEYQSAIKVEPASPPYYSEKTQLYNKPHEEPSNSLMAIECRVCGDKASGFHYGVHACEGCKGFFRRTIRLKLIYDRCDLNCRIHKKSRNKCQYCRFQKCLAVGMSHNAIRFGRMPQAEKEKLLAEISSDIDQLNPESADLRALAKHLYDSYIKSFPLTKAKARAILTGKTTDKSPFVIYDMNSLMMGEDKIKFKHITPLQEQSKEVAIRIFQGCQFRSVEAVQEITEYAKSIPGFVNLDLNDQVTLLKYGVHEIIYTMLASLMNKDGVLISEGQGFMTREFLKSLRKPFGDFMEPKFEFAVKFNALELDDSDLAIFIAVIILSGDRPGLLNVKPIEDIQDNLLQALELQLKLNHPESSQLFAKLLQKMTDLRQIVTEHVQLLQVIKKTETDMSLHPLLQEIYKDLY
Aryl hydrocarbon receptor (Homo sapiens), sequence (P35869 whole entry, looked up): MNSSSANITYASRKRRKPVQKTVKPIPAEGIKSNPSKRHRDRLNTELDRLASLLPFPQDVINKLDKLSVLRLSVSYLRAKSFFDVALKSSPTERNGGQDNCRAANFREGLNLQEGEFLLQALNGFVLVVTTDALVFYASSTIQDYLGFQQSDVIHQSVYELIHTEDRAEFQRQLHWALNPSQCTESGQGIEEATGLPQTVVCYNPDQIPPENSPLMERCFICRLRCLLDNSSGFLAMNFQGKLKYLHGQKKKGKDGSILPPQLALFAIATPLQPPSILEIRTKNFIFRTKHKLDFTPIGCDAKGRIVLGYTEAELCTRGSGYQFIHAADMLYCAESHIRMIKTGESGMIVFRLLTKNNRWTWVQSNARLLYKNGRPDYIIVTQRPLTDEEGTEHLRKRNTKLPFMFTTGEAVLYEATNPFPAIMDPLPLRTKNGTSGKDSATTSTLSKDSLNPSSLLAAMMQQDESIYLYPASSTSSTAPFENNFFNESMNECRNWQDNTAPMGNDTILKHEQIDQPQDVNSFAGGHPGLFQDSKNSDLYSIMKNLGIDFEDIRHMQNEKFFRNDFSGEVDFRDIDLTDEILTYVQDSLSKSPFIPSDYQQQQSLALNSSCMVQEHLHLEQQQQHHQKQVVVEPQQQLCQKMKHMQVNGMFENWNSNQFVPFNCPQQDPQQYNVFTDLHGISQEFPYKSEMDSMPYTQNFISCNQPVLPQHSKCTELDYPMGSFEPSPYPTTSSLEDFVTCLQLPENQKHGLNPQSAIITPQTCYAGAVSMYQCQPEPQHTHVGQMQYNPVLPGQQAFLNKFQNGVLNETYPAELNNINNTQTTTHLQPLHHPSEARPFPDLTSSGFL

On to `CCN(CCO)CCCC(C)Nc1ccnc2cc(Cl)ccc12` (stereo unspecified), for which the Potency result (in [1]; in assay [2]; in assay [3]; in assay [5]; in the assay with Aromatase (Homo sapiens); in [6]) was “inactive” in each case. Also, the Potency entry in assay [7], in [8] and in assay [9] was “inactive” in each case. The compound was classed as inactive in assay [4]. Further, in [10], the ratio activity, negative = inhibition is -5.98% [at 5.95 µM]. Further, the activation in assay [11] was -5.09% [at 8.36 µM]; in [14] it was -0.125% [at 5.95 µM]. Also, the viability change, negative = cytotoxic in [12] is -9.02% [at 8.36 µM]. Also, the activity change, negative = cytotoxicity in assay [13] was -18.6% [at 5.95 µM].

Regarding `CC(CN)CCCN` (stereo unspecified), the Potency entry in assay [1], in assay [2], in assay [3], in [15], in assay [16] and in assay [17] was “inactive” in each case. The Potency result (in [5]; with Aromatase (Homo sapiens); in assay [6]; in assay [7]; in assay [8]; in assay [9]) was “inactive” each time. Further, the Potency entry in assay [18], in assay [11], in [12] and in [13] was “inactive” each time. Further, the outcome in [4] and in [14] was inactive.

Take `NC(=S)N/N=C/c1cccnc1`: the Potency result (in assay [1]; in [2]; in assay [3]; in assay [5]; with Aromatase (Homo sapiens); in [6]) was “inactive” throughout. Moreover, the Potency result in [7], in assay [8], in assay [9], in [11], in [12] and in assay [13] was “inactive” in each case. Also, the compound was called inactive in assay [4] and in assay [14].

As for `O=C(NS(=O)(=O)/C=C/c1cccs1)c1ccc(F)cc1Br`, the Potency entry (in assay [1]; in assay [2]; in assay [3]; in [5]; with Aromatase (Homo sapiens); in assay [6]) was “inactive” each time. For the same compound, the Potency entry in [8], in [18], in assay [12] and in assay [13] was “inactive” throughout. Further, the call in [4] and in assay [14] was inactive. Besides, the Potency in assay [19] was 68.6 µM (active).

As for `CCCCCC/C=C/C=O`, the Potency entry (in assay [1]; in assay [2]; in [3]; in assay [5]; in the assay with Aromatase (Homo sapiens); in assay [6]) was “inactive” throughout. The Potency result in assay [7], in [8], in assay [9], in assay [11], in assay [12] and in [13] was “inactive” throughout. For the same compound, the result in assay [4] was inactive.

As for `NC1CCN(c2nc3c(cc2F)c(=O)c(C(=O)O)cn3-c2ccc(F)cc2F)C1` (stereo unspecified), the Potency entry (in assay [1]; in assay [3]; in [16]; in [19]; in assay [17]; with Aromatase (Homo sapiens)) was “inactive” throughout. In addition, the Potency result in assay [6], in [7], in [8], in assay [12] and in assay [13] was “inactive” throughout. Also, the results for the Potency in [2] and in assay [11] were 23.7 µM (active) and 26.6 µM (active), respectively. In addition, the outcome in assay [4] was inactive.

Turning to `Nc1nc(N)c(-c2ccccc2)s1`, the Potency entry (in [1]; in assay [2]; in assay [3]; in assay [5]; with Aromatase (Homo sapiens); in assay [6]) was “inactive” each time. The Potency entry in assay [7], in assay [8], in [9], in assay [10], in assay [18] and in assay [11] was “inactive” in each case. Besides, the Potency result in [12] and in assay [13] was “inactive” throughout. For the same compound, the outcome in assay [4] and in assay [14] was inactive.

In the case of `CCN(CC)C(C)=O`, the Potency result (in assay [1]; in assay [2]; in assay [3]; in [5]; with Aromatase (Homo sapiens); in [6]) was “inactive” each time. Also, the Potency entry in assay [7], in [8], in assay [9], in assay [18], in assay [11] and in [12] was “inactive” throughout. Also, the result in [4] and in assay [14] was inactive.

As to `CC(C)CCCCCCOC(=O)c1ccc(C(=O)OCCCCCCC(C)C)c(C(=O)OCCCCCCC(C)C)c1`, the Potency entry (in [1]; in assay [2]; in assay [3]; in [5]; with Aromatase (Homo sapiens); in assay [6]) was “inactive” each time. In addition, the Potency result in [7], in assay [8], in assay [9], in [18], in assay [12] and in assay [13] was “inactive” in each case. Besides, the compound was classed as inactive in assay [4] and in assay [14].
